Results reported in PubChem BioAssay (NCI).
This is part of a sample that, as a whole, favours compounds with a hit. Of some 79,000 tested, about 15% had one in any assay. Activity calls are given as the source filed them. Rule as the data show it: active = growth inhibition above about 70%; inactive = the rest.

Assays:
[1] = NCI Yeast Anticancer Drug Screen. Data for the wt1 strain (AID 149);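 also: 0% = growth of vehicle-treated wt1 cultures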; settings: S. cerevisiae wt1 strain (SPY 50644) growth inhibition, active compounds read high
Procedure, shortened: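 Each compound is tested on wt1 yeast and the loss of growth versus vehicle gives the inhibition value.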

[2] = NCI Yeast Anticancer Drug Screen. Data for the rad50EPP+ strain (AID 151);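 also: 0% = growth of vehicle-treated control cultures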; settings: S. cerevisiae rad50 mutant strain, active compounds read high
Procedure, shortened: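 In this screen, rad50EPP+ yeast were exposed to compounds. Growth inhibition was scored against vehicle-treated controls.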

[3] = NCI Yeast Anticancer Drug Screen. Data for the mgt1 strain (AID 153); settings: S. cerevisiae mgt1 mutant growth inhibition, active compounds read high
Procedure, shortened: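 mgt1 strain exposed; growth vs vehicle control recorded as inhibition.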

[4] = NCI Yeast Anticancer Drug Screen. Data for the rad50 strain (AID 155);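 also: 0% = growth of vehicle-only cultures of the same strain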; settings: S. cerevisiae rad50 strain growth inhibition, active compounds read high
Procedure, shortened: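 Vehicle-treated cultures provide the reference for the growth inhibition reported for compound-exposed, repair-deficient yeast.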

[5] = NCI Yeast Anticancer Drug Screen. Data for the mec2-1 strain (AID 157); settings: S. cerevisiae mec2-1 strain, active compounds read high
Procedure, shortened: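 Vehicle-treated cultures served as reference for growth inhibition of compound-exposed mec2-1 yeast.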

[6] = NCI Yeast Anticancer Drug Screen. Data for the rad14 strain (AID 159);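 also: 0% = growth of vehicle-treated control cultures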; settings: S. cerevisiae rad14 strain growth inhibition, active compounds read high
Procedure, shortened: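 Inhibition of growth is reported for a repair-deficient yeast mutant following compound treatment, calculated relative to cultures that received vehicle.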

[7] = NCI Yeast Anticancer Drug Screen. Data for the sgs1 mgt1 strain (AID 161);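 also: 0% = growth of cultures given vehicle only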; settings: S. cerevisiae sgs1 mgt1 strain, active compounds read high
Procedure, shortened: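 Inhibition of yeast growth, normalised to vehicle-treated controls, is reported for a strain bearing genetic alterations in DNA damage repair.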

[8] = NCI Yeast Anticancer Drug Screen. Data for the CLN2oe strain (AID 163);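 also: 0% = growth of vehicle-only control cultures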; settings: S. cerevisiae CLN2oe strain, active compounds read high
Procedure, shortened: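 Inhibition relative to vehicle-treated yeast is reported. Cells: strain with genetic alteration in cell-cycle control, grown with compound.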

[9] = NCI Yeast Anticancer Drug Screen. Data for the cln2 rad14 strain (AID 165);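 also: 0% = growth equal to vehicle treated cultures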; settings: S. cerevisiae cln2 rad14 strain, active compounds read high
Procedure, shortened: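 Each compound was tested on cln2 rad14 yeast. Inhibition of growth was calculated against vehicle-exposed controls.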

[10] = NCI Yeast Anticancer Drug Screen. Data for the bub3 strain (AID 167); settings: S. cerevisiae bub3 mutant strain, active compounds read high
Procedure, shortened: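 Mutant yeast screening strain plus compound; vehicle-treated cultures serve as the 0% inhibition reference.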

[11] = NCI Yeast Anticancer Drug Screen. Data for the wt2 strain (AID 169); settings: S. cerevisiae wt2 strain growth inhibition, active compounds read high
Procedure, shortened: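 Inhibition of yeast growth was determined after compound treatment, normalised to controls receiving only vehicle.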

[12] = NCI Yeast Anticancer Drug Screen. Data for the mlh1 strain (AID 171);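 also: 0% = growth of vehicle-treated control cultures of the same strain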; settings: S. cerevisiae mlh1 strain growth inhibition, active compounds read high
Procedure, shortened: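 Vehicle-normalised growth inhibition of a repair- or checkpoint-altered yeast strain following compound treatment.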

[13] = NCI Yeast Anticancer Drug Screen. Data for the mlh1 rad18 strain (AID 175); settings: S. cerevisiae mlh1 rad18 strain growth inhibition, active compounds read high
Procedure, shortened: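 Vehicle-treated cultures served as the reference for growth inhibition in a yeast strain carrying DNA damage repair alterations exposed to each compound.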

[14] = NCI Yeast Anticancer Drug Screen. Data for the rad18 strain (AID 177); settings: S. cerevisiae rad18 mutant growth inhibition, active compounds read high
Procedure, shortened: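 Test articles were incubated with altered yeast defective in DNA damage repair. Results are given as inhibition of growth versus vehicle.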

[15] = at 5.0 µM (retest, dose inferred, filed as 0.5)
[16] = at 50.0 µM (retest, dose inferred, filed as 5.0)

Measured: growth inhibition

CC1(C)CC(=O)C(C(CC(c2ccccc2)c2cc3c(cc2O)OCO3)C2=C(O)CC(C)(C)CC2=O)=C(O)C1 (stereo unspecified)
active: [1]; at 33.0 µM 75% | [1]; at 100.0 µM 85% | [3]; at 33.0 µM 86% | [3]; at 100.0 µM 88% | [4]; at 33.0 µM 77% | [4]; [16] 96% | [4]; at 50.0 µM 94.8% | [4]; at 100.0 µM 83% | [5]; at 33.0 µM 84% | [5]; [16] 97% | [5]; at 50.0 µM 93.5% | [5]; at 100.0 µM 87% | [6]; at 100.0 µM 78% | [7]; [16] 96% | [7]; at 50.0 µM 96.8% | [8]; at 33.0 µM 76% | [8]; at 100.0 µM 87% | [9]; [16] 98% | [9]; at 50.0 µM 95% | [10]; [15] 74% | [10]; [16] 99% | [10]; at 50.0 µM 96% | [10]; at 100.0 µM 82% | [11]; at 33.0 µM 88% | [11]; at 100.0 µM 88% | [12]; at 33.0 µM 82% | [12]; at 100.0 µM 87% | [13]; [16] 97% | [13]; at 50.0 µM 95.6% | [14]; at 33.0 µM 82% | [14]; at 100.0 µM 82%
inactive: [1]; at 1.2 µM -84% | [1]; at 3.7 µM -3% | [1]; at 11.0 µM 22% | [2]; at 1.2 µM -2% | [2]; at 3.7 µM -1% | [2]; at 11.0 µM 8% | [2]; at 33.0 µM 18% | [2]; at 100.0 µM 10% | [3]; at 1.2 µM -2% | [3]; at 3.7 µM 1% | [3]; at 11.0 µM 48% | [4]; at 1.2 µM -2% | [4]; at 3.7 µM 1% | [4]; [15] 11% | [4]; at 11.0 µM 33% | [5]; at 1.2 µM -6% | [5]; at 3.7 µM -3% | [5]; [15] 1% | [5]; at 11.0 µM 43% | [6]; at 1.2 µM -1% | [6]; at 3.7 µM 1% | [6]; at 11.0 µM 22% | [6]; at 33.0 µM 68% | [7]; [15] 0% | [8]; at 1.2 µM -5% | [8]; at 3.7 µM -3% | [8]; at 11.0 µM 1% | [9]; [15] 21% | [10]; at 1.2 µM -3% | [10]; at 3.7 µM -9% | [10]; at 11.0 µM -6% | [10]; at 33.0 µM 63% | [11]; at 1.2 µM -4% | [11]; at 3.7 µM -5% | [11]; at 11.0 µM 21% | [12]; at 1.2 µM -2% | [12]; at 3.7 µM -3% | [12]; at 11.0 µM 39% | [13]; [15] 3% | [14]; at 1.2 µM -2% | [14]; at 3.7 µM 5% | [14]; at 11.0 µM 28%

Cc1ccccc1C1=C(CC(=O)O)c2ccccc2CC1C (stereo unspecified)
inactive: [1]; at 1.2 µM 4% | [1]; at 3.7 µM 8% | [1]; at 11.0 µM 29% | [2]; at 1.2 µM -1% | [2]; at 3.7 µM 2% | [2]; at 11.0 µM 6% | [2]; at 33.0 µM 10% | [2]; at 100.0 µM 49% | [3]; at 1.2 µM 9% | [3]; at 3.7 µM 11% | [3]; at 11.0 µM 22% | [4]; at 1.2 µM 6% | [4]; at 3.7 µM 10% | [4]; [15] 6% | [4]; at 11.0 µM 45% | [4]; [16] 10% | [5]; at 1.2 µM 9% | [5]; at 3.7 µM 20% | [5]; [15] 10% | [5]; at 11.0 µM 49% | [5]; [16] 6% | [6]; at 1.2 µM 6% | [6]; at 3.7 µM 11% | [6]; at 11.0 µM 29% | [7]; [15] 2% | [7]; [16] 20% | [8]; at 1.2 µM 10% | [8]; at 3.7 µM 15% | [8]; at 11.0 µM 57% | [9]; [15] -13% | [9]; [16] 28% | [10]; at 1.2 µM 11% | [10]; at 3.7 µM 9% | [10]; [15] -4% | [10]; at 11.0 µM 26% | [10]; [16] 1% | [11]; at 1.2 µM 5% | [11]; at 3.7 µM 7% | [11]; at 11.0 µM 37% | [12]; at 1.2 µM 6% | [12]; at 3.7 µM 12% | [12]; at 11.0 µM 32% | [13]; [15] 14% | [13]; [16] 50% | [14]; at 1.2 µM 4% | [14]; at 3.7 µM 10% | [14]; at 11.0 µM 38%
active: [1]; at 33.0 µM 96% | [1]; at 100.0 µM 96% | [3]; at 33.0 µM 95% | [3]; at 100.0 µM 99% | [4]; at 33.0 µM 97% | [4]; at 50.0 µM 98.9% | [4]; at 100.0 µM 99% | [5]; at 33.0 µM 95% | [5]; at 50.0 µM 99.7% | [5]; at 100.0 µM 99% | [6]; at 33.0 µM 98% | [6]; at 100.0 µM 99% | [7]; at 50.0 µM 99.6% | [8]; at 33.0 µM 97% | [8]; at 100.0 µM 98% | [9]; at 50.0 µM 99.4% | [10]; at 33.0 µM 93% | [10]; at 50.0 µM 99% | [10]; at 100.0 µM 99% | [11]; at 33.0 µM 97% | [11]; at 100.0 µM 98% | [12]; at 33.0 µM 96% | [12]; at 100.0 µM 99% | [13]; at 50.0 µM 99.5% | [14]; at 33.0 µM 96% | [14]; at 100.0 µM 99%
